The entries come from a sample that favours hits as a whole.
miR122 inh: miR-122 sensor activation; Huh7 psiCHECK-miR122 Renilla luciferase sensor, 48 h; hit rate 0.14% among 340,000; activation, % at 12.5 µM;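 active means mean activation of 30% or more, with every replicate also reaching 30%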;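 further: 0% = median of neutral control wells and 100% = median of positive control wells; higher luciferase signal means stronger suppression of miR-122 activity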
* = called active by the depositor.

SMILES	miR122 inh
CCCNC(=O)N(C)C[C@@H]1Oc2cc(C#CCOC)ccc2S(=O)(=O)N([C@@H](C)CO)C[C@@H]1C	7
O=C(c1ccc(F)cc1)N1C[C@H]2[C@@H](c3ccccc31)[C@@H](CO)N2C(=O)c1ccc(F)cc1	-364
CCC(=O)Nc1ccc2c(c1)C(=O)N(C)C[C@H](OC)[C@@H](C)CN(Cc1ccccc1OC)[C@@H](C)CO2	-4
COc1cnc(-c2ccccn2)nc1Sc1ccccc1Cl	39*
CCC(=O)Nc1ccc2c(c1)C(=O)N(C)C[C@H](OC)[C@H](C)CN(C(C)=O)[C@@H](C)CO2	0
CO[C@H]1CN(C)C(=O)c2cc(NS(=O)(=O)CC(F)(F)F)ccc2OC[C@H](C)N(C)C[C@H]1C	-2
C[C@H](CO)N1C[C@H](C)[C@@H](CN(C)C(=O)C2CC2)Oc2ncc(C#Cc3cccc(F)c3)cc2C1=O	-1
C[C@H](CO)N1C[C@H](C)[C@@H](CN(C)S(=O)(=O)c2ccccc2F)Oc2cc(C#Cc3ccccc3)ccc2S1(=O)=O	-34
COCC#Cc1cnc2c(c1)C(=O)N([C@H](C)CO)C[C@@H](C)[C@H](CN(C)C(=O)Nc1ccc(OC)cc1)O2	6
CCC(=O)N(C)C[C@H]1Oc2ncc(-c3cccc(OC)c3)cc2C(=O)N([C@H](C)CO)C[C@H]1C	2
Cc1ccc(S(=O)(=O)NCC[C@@H]2CC[C@@H](NC(=O)c3cnccn3)[C@H](CO)O2)cc1	-101
C[C@@H]1CN([C@H](C)CO)S(=O)(=O)c2ccc(C#Cc3ccccc3)cc2O[C@@H]1CN(C)S(=O)(=O)c1ccccc1F	-35
O=[N+]([O-])c1ccc(O)c(/C=N/Nc2ccc(Cl)nn2)c1	46*
CCC(=O)Nc1ccc2c(c1)OC[C@H](C)NC[C@@H](C)[C@H](OC)CN(C)C2=O	3
COc1cccc(NS(=O)(=O)c2c(C)cc(C)cc2C)c1	-399
COc1ccccc1S(=O)(=O)N(C)C[C@H]1Oc2cc(/C=C/c3ccccc3)ccc2S(=O)(=O)N([C@H](C)CO)C[C@H]1C	-43
CC(C)CC#Cc1cnc2c(c1)C(=O)N([C@H](C)CO)C[C@@H](C)[C@H](CN(C)Cc1ccc(F)cc1)O2	-5
CCCc1ccc(S(=O)(=O)NCCc2ccncc2)cc1	36*
COc1ccccc1-c1ccc2c(c1)O[C@@H](CN(C)C(=O)Nc1ccccc1)[C@H](C)CN([C@H](C)CO)S2(=O)=O	-3
COCC#Cc1ccc2c(c1)O[C@H](CN(C)C(C)=O)[C@@H](C)CN([C@H](C)CO)S2(=O)=O	-3
CC(C)C(=O)Nc1ccc2c(c1)C(=O)N(C)[C@@H]1CC[C@@H](CC(=O)N[C@H](C)c3ccccc3)O[C@@H]1CO2	70*
CCCNC(=O)N1[C@@H]2CN(C(=O)c3ccccc3)c3ccccc3[C@@H]2[C@@H]1CO	36*
COc1cccc(C#Cc2ccc3c(c2)O[C@H](CN(C)C(=O)CN2CCOCC2)[C@H](C)CN([C@@H](C)CO)S3(=O)=O)c1	-28
CCC(=O)N(C)C[C@H]1Oc2ncc(C#Cc3ccc(OC)cc3)cc2C(=O)N([C@H](C)CO)C[C@H]1C	-4
C[C@H]1CN([C@@H](C)CO)C(=O)c2cc(Br)cnc2O[C@@H]1CN(C)Cc1cccc(F)c1	0
SMILES	miR122 inh
C[C@H]1CN([C@@H](C)CO)S(=O)(=O)c2ccc(C#Cc3ccncc3)cc2O[C@@H]1CN(C)C(=O)c1ccncc1	-18
C[C@@H]1CN([C@H](C)CO)C(=O)c2cc(C#Cc3ccc(F)cc3)cnc2O[C@@H]1CN(C)C(=O)c1ccccc1F	9
CC(C)CC#Cc1ccc2c(c1)O[C@H](CN(C)C(=O)c1ccccc1)[C@@H](C)CN([C@@H](C)CO)S2(=O)=O	-40
CNC(=O)c1nnsc1S(=O)(=O)c1ccc(Cl)cc1	31*
C[C@@H]1CN([C@@H](C)CO)S(=O)(=O)c2ccc(-c3cccnc3)cc2O[C@H]1CN(C)Cc1ccccn1	3
COc1cccc(C#Cc2ccc3c(c2)O[C@@H](CN(C)C(=O)CN2CCOCC2)[C@H](C)CN([C@@H](C)CO)S3(=O)=O)c1	5
Cc1ccccc1-c1ccc2c(c1)O[C@H](CN(C)C(=O)Nc1ccccc1)[C@H](C)CN([C@H](C)CO)S2(=O)=O	-16
C[C@H]1CN([C@@H](C)CO)C(=O)c2cc(-c3cccc(C#N)c3)cnc2O[C@@H]1CN(C)C	-1
C[C@H](CO)N1C[C@H](C)[C@H](CN(C)C(=O)Nc2ccccc2)Oc2cc(C#Cc3ccccc3)ccc2S1(=O)=O	-9
C[C@H](CO)N1C[C@H](C)[C@@H](CN(C)C(=O)C2CCCCC2)Oc2ncc(C#CCc3ccccc3)cc2C1=O	-36
Cc1ccc(S(=O)(=O)N2CC[C@@H]3[C@@H](CO)Nc4ccc(-c5ccccc5F)cc4[C@@H]32)cc1	-154
C/C(=N\NC(=O)C(C)Oc1ccc([N+](=O)[O-])cc1)c1ccccn1 (stereo not drawn)	32*
C[C@@H]1CN([C@@H](C)CO)C(=O)c2cc(-c3ccncc3)cnc2O[C@H]1CN(C)C(=O)c1ccccc1F	1
O=C(COc1ccc(S(=O)(=O)NC2CCCCC2)cc1)Nc1ccc2c(c1)OCCO2	-101
C[C@H](CO)N1C[C@H](C)[C@@H](CN(C)CC2CCOCC2)Oc2ncc(-c3cncnc3)cc2C1=O	4
COc1ccc(S(=O)(=O)N(C)C[C@@H]2Oc3cc(-c4ccccc4OC)ccc3S(=O)(=O)N([C@@H](C)CO)C[C@H]2C)cc1	0
CO[C@H]1CN(C)C(=O)c2ccc(NS(=O)(=O)c3ccc(C)cc3)cc2OC[C@H](C)N(C)C[C@H]1C	5
COc1ccc(-c2c(-c3ccccc3)c(C(=O)C(=O)NCCCN(C)C)n3ccc4cc(OC)c(OC)cc4c23)cc1OC	38*
O=C(Nc1nc(-c2cc3ccccc3o2)cs1)c1ccc(S(=O)(=O)N2CCCC2)cc1	52*
O=C(C1CC1)N(CCN(C(=O)C1CC1)c1ccccc1)c1ccccc1	30*
C[C@@H]1CN([C@H](C)CO)S(=O)(=O)c2ccc(C#CCN(C)C)cc2O[C@H]1CN(C)CC1CCCC1	-22
C[C@H](CO)N1C[C@H](C)[C@@H](CN(C)Cc2ccc(C(=O)O)cc2)Oc2ncc(-c3ccc(F)cc3)cc2C1=O	4
Cc1noc(C)c1NC(=O)N(C)C[C@H]1Oc2ncc(C#CC3CCCCC3)cc2C(=O)N([C@H](C)CO)C[C@@H]1C	3
Cc1ccc(S(=O)(=O)N(C)C[C@@H]2Oc3ccc(NC(=O)Nc4ccc5c(c4)OCO5)cc3CC(=O)N([C@@H](C)CO)C[C@@H]2C)cc1	-113
CCCC(=O)Nc1ccc2c(c1)C(=O)N(C)C[C@@H](OC)[C@H](C)CN(CCC)[C@@H](C)CO2	1
Cc1noc(C)c1NC(=O)N(C)C[C@@H]1Oc2cc(C#CCC(C)C)ccc2S(=O)(=O)N([C@@H](C)CO)C[C@@H]1C	4
CCCNC(=O)N(C)C[C@@H]1Oc2ncc(C#CCC3CCCC3)cc2C(=O)N([C@H](C)CO)C[C@H]1C	1
CCC(=O)Nc1ccc(C(=O)Nc2cccc(C)n2)cc1	-218

Bioassay records: PubChem BioAssay, Broad Institute
